Records with an inconclusive call do not appear. Activity calls are given as the source filed them. Calls follow the shape of the dose curve; as a rule, active = well fitted curve in the direction sought with a large enough effect; inconclusive = small, poorly fitted or top-dose-only effect, or another doubt; inactive = no such curve, though single readings can be large; an effect the other way counts as inactive or inconclusive.
Assays:
[1] = qHTS of pediatric cancer cell lines to identify multiple opportunities for drug repurposing: Primary screen for BT-12 cells (AID 1347101); also: nearly all actives have a fitted effect of over 25% in size; also: potency is read from the fitted curve at half-maximal effect
How it was run: (§1)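 Cells (500-1,000/well) rested 5 h, then received compounds for 48 h; metabolically active cells were measured by CellTiter-Glo luminescence. Final concentrations spanned up to 46 µM (MIPE, 11-point) or 0.59 nM-46 µM (NPC, 8-point) in primary screens, 11-point in follow-ups.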

[2] = qHTS of pediatric cancer cell lines to identify multiple opportunities for drug repurposing: Primary screen for OHS-50 cells (AID 1347103); also: potency is read from the fitted curve at half-maximal effect; nearly all actives have a fitted effect of over 40% in size
How it was run: as §1

[3] = qHTS of pediatric cancer cell lines to identify multiple opportunities for drug repurposing: Primary screen for RD cells (AID 1347104); also: nearly all actives have a fitted effect of over 55% in size; also: potency is read from the fitted curve at half-maximal effect
How it was run: (§2)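 Following a 5-hour attachment period, cells at 500-1,000/well received compounds and were cultured for 48 hours. CellTiter-Glo was added and luminescence read to estimate viable, metabolically active cells.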

[4] = qHTS of pediatric cancer cell lines to identify multiple opportunities for drug repurposing: Primary screen for MG 63 (6-TG R) cells (AID 1347105); also: nearly all actives have a fitted effect of over 50% in size; also: potency is read from the fitted curve at half-maximal effect
How it was run: as §2

[5] = qHTS of pediatric cancer cell lines to identify multiple opportunities for drug repurposing: Confirmatory screen for NB1643 cells (AID 1347109); also: nearly all actives have a fitted effect of over 45% in size; also: potency is read from the fitted curve at half-maximal effect
How it was run: (§3)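 Cells (500-1,000/well) in growth media were settled 5 h at 37 degrees C, then given compounds for 48 h. Viability was read as CellTiter-Glo luminescence. Primary runs used MIPE at 11 points (0.78 nM-46 µM) and NPC at 8 points (0.59 nM-46 µM); follow-ups used 11 points.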

[6] = qHTS of pediatric cancer cell lines to identify multiple opportunities for drug repurposing: Confirmatory screen for A673 cells (AID 1347110);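 also: cells exposed to compound for 48 h before the viability read; nearly all actives have a fitted effect of over 65% in size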; also: potency is read from the fitted curve at half-maximal effect
How it was run: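 qHTS titration format: primary MIPE 0.78 nM-46 µM (11 pts), NPC 0.59 nM-46 µM; confirmation 11 pts. 48 h, CTG luminescence.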

[7] = qHTS of pediatric cancer cell lines to identify multiple opportunities for drug repurposing: Confirmatory screen for SK-N-MC cells (AID 1347111);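 also: cells exposed to compound for 48 h before the readout; nearly all actives have a fitted effect of over 70% in size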; also: potency is read from the fitted curve at half-maximal effect
How it was run: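 Metabolically active cells were quantified by ATP-dependent luminescence (CellTiter-Glo, 15 min at room temperature) following 48 h treatment. Cells had been plated at 500-1,000 per well and settled for 5 h beforehand.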

[8] = qHTS of pediatric cancer cell lines to identify multiple opportunities for drug repurposing: Confirmatory screen for BT-12 cells (AID 1347112); also: nearly all actives have a fitted effect of over 55% in size; also: potency is read from the fitted curve at half-maximal effect
How it was run: as §3

[9] = qHTS of pediatric cancer cell lines to identify multiple opportunities for drug repurposing: Confirmatory screen for LAN-5 cells (AID 1347113); also: nearly all actives have a fitted effect of over 65% in size; also: potency is read from the fitted curve at half-maximal effect
How it was run: as §3

[10] = qHTS of pediatric cancer cell lines to identify multiple opportunities for drug repurposing: Confirmatory screen for NB-EBc1 cells (AID 1347115);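 also: cells exposed to compound for 48 h before the viability read; nearly all actives have a fitted effect of over 45% in size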; also: potency is read from the fitted curve at half-maximal effect
How it was run: as §3

[11] = qHTS of pediatric cancer cell lines to identify multiple opportunities for drug repurposing: Confirmatory screen for SJ-GBM2 cells (AID 1347116); also: nearly all actives have a fitted effect of over 60% in size; also: potency is read from the fitted curve at half-maximal effect
How it was run: (§4)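 Viability measured as metabolically active cells via CellTiter-Glo luminescence following 48 hours of compound exposure, 11-point dilutions in confirmatory testing. 500-1,000 cells/well plated 5 hours before dosing; controls were DMSO and 2.3 µM bortezomib.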

[12] = qHTS of pediatric cancer cell lines to identify multiple opportunities for drug repurposing: Confirmatory screen for BT-37 cells (AID 1347117); settings: BT-37 pediatric cancer cells, viability; activity change, negative = cytotoxic: at 45.9 µM (top of the series); also: nearly all actives have a fitted effect of over 55% in size; also: potency is read from the fitted curve at half-maximal effect
How it was run: as §3

[13] = qHTS of pediatric cancer cell lines to identify multiple opportunities for drug repurposing: Confirmatory screen for TC32 cells (AID 1347118);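 also: cells exposed to compound for 48 h before the read; nearly all actives have a fitted effect of over 65% in size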; also: potency is read from the fitted curve at half-maximal effect
How it was run: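 Measured quantity: luminescence from CellTiter-Glo, reflecting metabolically active TC32 cells following 48 h of compound. Curves came straight from multi-point titrations, with 8 or 11 points in primary and 11 in confirmatory screening.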

[14] = qHTS of pediatric cancer cell lines to identify multiple opportunities for drug repurposing: Primary screen for Rh18 cells (AID 1347102); also: nearly all actives have a fitted effect of over 65% in size; also: potency is read from the fitted curve at half-maximal effect
How it was run: as §3

[15] = qHTS of pediatric cancer cell lines to identify multiple opportunities for drug repurposing: Primary screen for Rh30 cells (AID 1347107); also: nearly all actives have a fitted effect of over 75% in size; also: potency is read from the fitted curve at half-maximal effect
How it was run: as §3

[16] = qHTS of pediatric cancer cell lines to identify multiple opportunities for drug repurposing: Primary screen for Rh41 cells (AID 1347108); also: nearly all actives have a fitted effect of over 70% in size; also: potency is read from the fitted curve at half-maximal effect;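 as to activity change, negative = cytotoxic: luminescence drop marks cytotoxic hits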
How it was run: as §2

[17] = qHTS of pediatric cancer cell lines to identify multiple opportunities for drug repurposing: Confirmatory screen for DAOY cells (AID 1347114); also: nearly all actives have a fitted effect of over 65% in size; also: potency is read from the fitted curve at half-maximal effect
How it was run: as §4

[18] = qHTS of pediatric cancer cell lines to identify multiple opportunities for drug repurposing: Confirmatory screen for MG 63 (6-TG R) cells (AID 1347119); also: nearly all actives have a fitted effect of over 55% in size; also: potency is read from the fitted curve at half-maximal effect
How it was run: as §3

[19] = qHTS of pediatric cancer cell lines to identify multiple opportunities for drug repurposing: Confirmatory screen for control Hh wild type fibroblast cells (AID 1347121); also: nearly all actives have a fitted effect of over 70% in size; also: potency is read from the fitted curve at half-maximal effect
How it was run: as §3

[20] = qHTS of pediatric cancer cell lines to identify multiple opportunities for drug repurposing: Primary screen for control Hh wild type fibroblast cells (AID 1347106)
How it was run: as §3

Nc1ncn([C@@H]2O[C@H](CO)[C@@H](O)[C@@H]2O)c(=O)n1
Potency [1]: 5.44 µM (active)
Potency [2]: 15.3 µM (active)
Potency [3]: 5.9 µM (active)
Potency [4]: inactive
Potency [5]: 16.5 µM (active)
Potency [6]: 5.85 µM (active)
Potency [7]: 16.5 µM (active)
Potency [8]: 18.5 µM (active)
Potency [9]: 16.5 µM (active)
Potency [10]: 13.1 µM (active)
Potency [11]: 16.5 µM (active)
Potency [12]: 16.5 µM (active)
Potency [13]: 4.65 µM (active)

CC1(C)O[C@@H]2C[C@H]3[C@@H]4CCC5=CC(=O)C=C[C@]5(C)[C@@H]4[C@@H](O)C[C@]3(C)[C@]2(C(=O)CO)O1
Potency [1]: inactive
Potency [14]: inactive
Potency [4]: inactive
Potency [15]: inactive
Potency [16]: inactive
Potency [5]: inactive
Potency [6]: inactive
Potency [7]: inactive
Potency [8]: inactive
Potency [9]: inactive
Potency [17]: inactive
Potency [10]: inactive
Potency [11]: inactive
Potency [12]: inactive
Potency [13]: inactive
Potency [18]: inactive
Potency [19]: inactive

CCOc1cc2c(c(F)c1OCC)C(=N)N(CC(=O)c1cc(N3CCOCC3)c(OC)c(C(C)(C)C)c1)C2
Potency [1]: 27.3 µM (active)
Potency [2]: 21.7 µM (active)
Potency [3]: 16.6 µM (active)
Potency [4]: 14.8 µM (active)
Potency [20]: inactive
Potency [16]: 23.5 µM (active)

C=C1C(=O)O[C@H]2[C@@H]1CCC(C)=CCC[C@@]1(C)O[C@@H]21
Potency [1]: 21.7 µM (active)
Potency [14]: 23.5 µM (active)
Potency [3]: 18.7 µM (active)
Potency [4]: 9.35 µM (active)
Potency [15]: 18.7 µM (active)
Potency [16]: 11.8 µM (active)

C#Cc1cccc(Nc2ncnc3cc(OCCOC)c(OCCO)cc23)c1
Potency [1]: 13.7 µM (active)
Potency [2]: 3.85 µM (active)
Potency [3]: 1.66 µM (active)
Potency [15]: inactive
Potency [16]: 7.43 µM (active)

CC(C)c1cnn2c(NCc3ccccc3)cc(NCCCCCCN)nc12
Potency [1]: 27.3 µM (active)
Potency [2]: 21.7 µM (active)
Potency [3]: 18.7 µM (active)
Potency [4]: 5.9 µM (active)
Potency [16]: 7.43 µM (active)

C=Cc1c(C)c2cc3nc(cc4[nH]c(cc5nc(cc1[nH]2)C(C)=C5CCC(=O)O)c(CCC(=O)OC)c4C)[C@@]1(C)C3=CC=C(C(=O)OC)[C@H]1C(=O)OC
Potency [1]: 0.344 µM (active)
Potency [2]: 0.769 µM (active)
Potency [3]: 0.105 µM (active)
Potency [4]: 1.18 µM (active)
Potency [15]: inactive
Potency [16]: 0.0743 µM (active)
Potency [5]: inactive
Potency [8]: inactive
Potency [10]: inactive
Potency [11]: inactive
Potency [19]: inactive

COc1cc2c(cc1OC)[C@@H]1C(=O)c3ccc4c(c3O[C@@H]1CO2)C=CC(C)(C)O4
Potency [1]: 0.0273 µM (active)
Potency [14]: inactive
Potency [3]: 0.264 µM (active)
Potency [6]: 16.5 µM (active)
Potency [7]: 2.33 µM (active)
Potency [9]: 3.69 µM (active)
Potency [17]: 0.185 µM (active)
Potency [10]: 0.827 µM (active)
Potency [12]: 2.08 µM (active)
Potency [18]: 0.104 µM (active)
Potency [19]: 0.293 µM (active)

C[N+](C)([O-])CCNc1ccc(NCC[N+](C)(C)[O-])c2c1C(=O)c1c(O)ccc(O)c1C2=O
Potency [1]: inactive
Potency [14]: inactive
Potency [4]: inactive
Potency [20]: inactive
Potency [10]: inactive
Potency [13]: 4.14 µM (active)
Potency [18]: inactive
Potency [19]: inactive

Nc1nc(N)c2nc(-c3cccc(O)c3)c(-c3cccc(O)c3)nc2n1
Potency [1]: 21.7 µM (active)
Potency [2]: 19.3 µM (active)
Potency [3]: 11.8 µM (active)

C=CCNC1=C2C[C@@H](C)C[C@H](OC)[C@@H](O)[C@@H](C)C=C(C)[C@H](OC(N)=O)[C@@H](OC)C=CC=C(C)C(=O)NC(=CC1=O)C2=O
Potency [1]: 19.3 µM (active)
Potency [14]: 0.833 µM (active)
Potency [3]: 0.235 µM (active)
Potency [4]: 23.5 µM (active)
Potency [15]: 13.2 µM (active)
Potency [16]: 3.72 µM (active)
Potency [5]: 1.17 µM (active)
Potency [6]: 1.17 µM (active)
Potency [7]: 2.33 µM (active)
Potency [8]: inactive
Potency [9]: 4.65 µM (active)
Potency [17]: 4.65 µM (active)
Potency [10]: 7.37 µM (active)
Potency [11]: 0.165 µM (active)
Potency [12]: 0.0928 µM (active)
Potency [13]: 0.522 µM (active)
Potency [18]: 2.61 µM (active)

CC(C(C)N1CC(=O)NC(=O)C1)N1CC(=O)NC(=O)C1 (stereo unspecified)
Potency [1]: inactive
Potency [14]: inactive
Potency [3]: inactive
Potency [4]: inactive
Potency [20]: inactive
Potency [16]: inactive
Potency [6]: inactive
Potency [7]: 2.93 µM (active)
Potency [8]: inactive
Potency [9]: inactive
Potency [17]: inactive
Potency [12]: 9.27 µM (active)
Potency [13]: 4.14 µM (active)
Potency [18]: 5.22 µM (active)
Potency [19]: inactive

C[C@H]1C[C@H]2[C@@H]3CCC4=CC(=O)C=C[C@]4(C)[C@@H]3C(=O)C[C@]2(C)[C@@]1(O)C(=O)CO
Potency [1]: inactive
Potency [14]: inactive
Potency [3]: inactive
Potency [4]: inactive
Potency [15]: inactive
Potency [16]: inactive

CC(C)(O)CC[C@@H](O)[C@](C)(O)[C@H]1CC[C@@]2(O)C3=CC(=O)[C@@H]4C[C@@H](O)[C@@H](O)C[C@]4(C)[C@@H]3CC[C@]12C
Potency [1]: inactive
Potency [14]: inactive
Potency [4]: inactive
Potency [20]: inactive
Potency [15]: inactive
Potency [16]: inactive

COc1ccc(C(C)=O)c(O)c1
Potency [1]: 6.85 µM (active)
Potency [14]: inactive
Potency [3]: 16.6 µM (active)
Potency [4]: inactive
Potency [15]: inactive
Potency [6]: inactive
Potency [7]: inactive
Potency [8]: inactive
Potency [9]: inactive
Potency [17]: inactive
Potency [10]: inactive
Potency [12]: inactive
Potency [18]: inactive
Potency [19]: inactive

O=C1CSC(=O)N1C(CCc1ccncc1)COc1ccc(-c2cccc([N+](=O)[O-])c2)cc1 (stereo unspecified)
Potency [1]: 6.85 µM (active)
Potency [14]: inactive
Potency [20]: inactive
